{"source": "PubChem BioAssay AID588591", "about": "(National Center for Advancing Translational Sciences (NCATS), 2011)", "note": "Hit rate of the full screen: of about 390,000 compounds, about 4,700 (1.2%) were called active. A call without a number means that no potency is given here. Not shown: some 4% with an inconclusive outcome. Calls come from the whole dose curve; as a rule, active = well fitted inhibition curve with a large enough effect; inconclusive = small, poorly fitted or top-dose-only effect, or another doubt; inactive = no such curve, though single readings can be large or run the other way. The sample as a whole holds a higher share of actives than the screen did. Potency is the fitted concentration of half-maximal effect."}
{"target": "DNA polymerase eta (Homo sapiens) (UniProt Q9Y253)", "sequence (Q9Y253 whole entry, looked up)": "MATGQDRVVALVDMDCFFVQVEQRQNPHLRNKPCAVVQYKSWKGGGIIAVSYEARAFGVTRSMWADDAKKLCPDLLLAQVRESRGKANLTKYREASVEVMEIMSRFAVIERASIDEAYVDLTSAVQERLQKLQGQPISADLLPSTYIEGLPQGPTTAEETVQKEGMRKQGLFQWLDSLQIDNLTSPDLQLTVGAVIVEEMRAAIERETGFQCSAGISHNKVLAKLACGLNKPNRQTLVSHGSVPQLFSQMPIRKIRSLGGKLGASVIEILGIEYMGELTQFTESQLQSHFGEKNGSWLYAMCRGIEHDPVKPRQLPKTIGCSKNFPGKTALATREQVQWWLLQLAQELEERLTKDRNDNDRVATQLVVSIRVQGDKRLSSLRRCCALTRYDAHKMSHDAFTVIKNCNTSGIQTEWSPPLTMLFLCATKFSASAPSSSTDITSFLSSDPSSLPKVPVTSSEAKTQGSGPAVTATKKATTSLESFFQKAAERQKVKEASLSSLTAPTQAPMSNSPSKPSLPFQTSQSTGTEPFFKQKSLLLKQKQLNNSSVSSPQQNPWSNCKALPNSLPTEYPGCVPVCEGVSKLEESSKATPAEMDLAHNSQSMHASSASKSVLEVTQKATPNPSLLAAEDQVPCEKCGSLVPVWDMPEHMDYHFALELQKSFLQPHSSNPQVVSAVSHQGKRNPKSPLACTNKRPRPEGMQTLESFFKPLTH", "test": "qHTS for Inhibitors of Polymerase Eta", "details": "recombinant Pol eta, fluorescent DNA replication assay; series mostly up to 114 µM", "summary_of_the_method": "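Pol eta (10 nM) was preincubated with compounds for 15 min at room temperature, after which fluorescent replication substrate (50 nM final) was added to start the reaction. Fluorescence was read kinetically at 0 and 10 min.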"}
{"smiles": "Cc1cc(F)ccc1NC1(c2ccccc2)C(=O)c2ccccc2C1=O", "Potency": "inactive"}
{"smiles": "COC(=O)Nc1ccc(S(=O)(=O)Nc2cc(OC)nc(OC)n2)cc1", "Potency": "inactive"}
{"smiles": "Cc1ccc(Cl)cc1N1CCN(C(=O)c2cnc3c(-c4ccc(F)cc4)c(C)nn3c2C)CC1", "Potency": "inactive"}
{"smiles": "COCCn1c(CCC(=O)Nc2cc(C)ccc2C)nc2cccnc21", "Potency": "inactive"}
{"smiles": "CCOC(=O)C1=C(c2ccccc2)Nc2ncnn2C1c1ccc(Cl)cc1", "note": "(stereo not drawn)", "Potency": "inactive"}
{"smiles": "O=C(CSc1nc(O)c(Cc2ccccc2)c(=O)[nH]1)Nc1nc2c(s1)CCCC2", "Potency": "inactive"}
{"smiles": "C1=C(N2CCOCC2)/C(=C/c2nc3ccccc3[nH]2)CC1", "Potency": "20 µM (active)"}
{"smiles": "O=C(C1=C(O)C(=O)N(CCOCCO)C1c1ccccn1)c1cccs1", "note": "(stereo not drawn)", "Potency": "inactive"}
{"smiles": "CC1=C(C)C(=O)OC(C(C)C2CCC3C4CC=C5CC(OC6OC(COC7OC(CO)C(O)C(O)C7O)C(O)C(O)C6O)CC(O)C5(C)C4CCC23C)C1", "note": "(stereo not drawn)", "Potency": "inactive"}
{"smiles": "C=C(C)C(=O)Nc1cccc(C2=NOC3(C2)C[C@H](C(N)=O)N(C(=O)C(c2ccccc2)c2ccccc2)C3)c1", "note": "(stereo partly drawn)", "Potency": "3.98 µM (active)"}
{"smiles": "Cc1ccccc1CSc1nnc(-c2ccccc2)c(=O)[nH]1", "Potency": "inactive"}
{"smiles": "NC(=O)[C@H]1CC2(CC(c3cccc(NC(=O)[C@H]4CCC(=O)N4)c3)=NO2)CN1C(=O)c1ccccc1C(=O)c1ccccc1", "note": "(stereo partly drawn)", "Potency": "inactive"}
{"smiles": "CCOc1cccc(CC(=O)N2CCc3c([nH]c4ccccc34)C2c2ccc(F)cc2)c1OCC", "note": "(stereo not drawn)", "Potency": "inactive"}
{"smiles": "CCOc1ccc(NC(=O)c2ccc(CSc3nnnn3C)cc2)cc1", "Potency": "inactive"}
{"smiles": "Cc1ccc(Nc2c(-c3ccc(C)cc3)nc3cnccn23)cc1", "Potency": "inactive"}
{"smiles": "CCN(C(=O)COC(=O)CCC(=O)c1cccs1)C1CCCCC1", "Potency": "inactive"}
{"smiles": "COc1ccccc1CNC(=O)c1ccccc1NC(=O)c1nsc2ccccc12", "Potency": "inactive"}
{"smiles": "CC(C)S(=O)(=O)c1oc(-c2ccc(F)cc2)nc1S(=O)(=O)c1ccc(F)cc1", "Potency": "inactive"}
{"smiles": "COc1ccccc1OC(C)C(=O)Nc1ccc(S(=O)(=O)Nc2nccs2)cc1", "note": "(stereo not drawn)", "Potency": "inactive"}
{"smiles": "COc1cc(CN2CC(C)CC(C)C2)cc([N+](=O)[O-])c1O", "note": "(stereo not drawn)", "Potency": "inactive"}
{"smiles": "Cn1c(=O)[nH]c(=O)c2c1nc(NCCc1ccccc1)n2Cc1ccc(F)cc1", "Potency": "inactive"}
{"smiles": "Cc1ccccc1-c1nc2cc(NC(=O)c3cccc(OCCC(C)C)c3)ccc2o1", "Potency": "inactive"}
{"smiles": "Cc1ccc(S(=O)(=O)N2CCOCC2)cc1NC(=O)c1ccncc1", "Potency": "inactive"}
{"smiles": "Cc1ccccc1NC(=O)Cn1c(=O)n(CCc2ccccc2)c(=O)c2ccccc21", "Potency": "inactive"}
{"smiles": "CCc1ccccc1N1C(=O)CN(S(=O)(=O)CC)CC1(C)C(=O)NC1CCCCC1", "note": "(stereo not drawn)", "Potency": "inactive"}
{"smiles": "CC(C)c1ccc(C2C(C(=O)c3ccco3)=C(O)C(=O)N2CC2CCCO2)cc1", "note": "(stereo not drawn)", "Potency": "inactive"}
{"smiles": "COc1cccc(CNC(=O)CN2C(=O)CCc3cc(S(=O)(=O)N4CCOCC4)ccc32)c1", "Potency": "inactive"}
{"smiles": "CC(C)c1c(O)nc(SCCOc2ccc(Cl)cc2)[nH]c1=O", "Potency": "inactive"}
{"smiles": "COc1ccc2c(c1)c(=O)c(C(=O)c1ccccc1)cn2CC(=O)Nc1ccc2c(c1)OCCO2", "Potency": "inactive"}
{"smiles": "Cc1cc(C)cc(NS(=O)(=O)c2ccc(-c3cc(C)no3)s2)c1", "Potency": "inactive"}
{"smiles": "Cc1ccc(C)c(Cn2c(C(=O)O)c(CNCc3cccs3)c3ccccc32)c1", "Potency": "inactive"}
{"smiles": "Cc1ccc(NC(=O)c2oc3ccccc3c2C)c([N+](=O)[O-])c1", "Potency": "inactive"}
{"smiles": "CC(=O)Nc1ccc(NC(=O)c2cc3sccc3n2Cc2ccc(F)cc2)cc1", "Potency": "inactive"}
{"smiles": "O=C(CSC1=Nc2ccccc2C2=NC(CC(=O)NCc3ccco3)C(=O)N12)NCc1ccco1", "note": "(stereo not drawn)", "Potency": "15.8 µM (active)"}
{"smiles": "NS(=O)(=O)c1ccc2nc(NC(=O)CS(=O)(=O)c3ccc(F)cc3)sc2c1", "Potency": "79.4 µM (active)"}
{"smiles": "Cc1c(CCC(=O)N[C@@H](CC(C)C)C(=O)O)c(=O)oc2c(C)c3oc4c(c3cc12)CCCC4", "Potency": "inactive"}
{"smiles": "O=C(CSc1nc(-c2cccc(F)c2)[nH]c1-c1ccccc1)Nc1ccc2c(c1)OCO2", "Potency": "inactive"}
{"smiles": "COc1cccc(-n2ccn(CC(=O)NCc3ccc(C)cc3)c(=O)c2=O)c1", "Potency": "inactive"}
{"smiles": "CCSc1nnc(NC(=O)c2cc(=O)c3cc(C)c(C)cc3o2)s1", "Potency": "inactive"}
{"smiles": "O=C(CCNC(=O)c1ccccc1)NN=Cc1ccc(Br)o1", "Potency": "56.2 µM (active)"}
{"smiles": "COc1cccc2c(C)c(C(=O)O)[nH]c12", "Potency": "12.6 µM (active)"}
{"smiles": "O=C(NCCCO)C(=O)Nc1c2c(nn1-c1ccccc1)CSC2", "Potency": "inactive"}
{"smiles": "O=C(C1=C(O)C(=O)N(c2ncccn2)C1c1cccs1)c1ccco1", "note": "(stereo not drawn)", "Potency": "79.4 µM (active)"}
{"smiles": "COc1cc(/C=C2/C(=O)NN(c3cccc(Cl)c3)C2=O)cc(Br)c1O", "Potency": "89.1 µM (active)"}
{"smiles": "COc1cc(NC(=O)COC(=O)c2cnc(C)cn2)c(C)cc1[N+](=O)[O-]", "Potency": "inactive"}
{"smiles": "Cc1ccc(OCC(=O)OCc2cc(=O)n3nc(C4CC4)sc3n2)cc1", "Potency": "inactive"}
{"smiles": "O=C1NN(c2ccccc2)C(=O)/C1=C/c1ccc(-c2cccc(C(=O)O)c2)o1", "Potency": "20 µM (active)"}
{"smiles": "CCOc1ccccc1C(=O)NCC(c1ccc(N(C)C)cc1)N1CCCC1", "note": "(stereo not drawn)", "Potency": "inactive"}
{"smiles": "COc1ccccc1CNc1nccn(-c2ccc(F)cc2)c1=O", "Potency": "inactive"}
{"smiles": "CCOC(=O)Cn1c(=O)n(-c2ccccc2OC)c2nc(-c3cccc(F)c3)nc(C(N)=O)c21", "Potency": "inactive"}
{"smiles": "O=C(CN1CCN(c2ncc(C(F)(F)F)cc2Cl)CC1)Nc1ccc2c(c1)OCO2", "Potency": "inactive"}
{"smiles": "COc1cc(NC(=O)CSc2nc3nc(C)c(Cc4ccc(C)cc4)c(C)n3n2)cc(OC)c1OC", "Potency": "inactive"}
{"smiles": "O=C1c2cccc3cccc(c23)N1CN1CCN(c2ccccn2)CC1", "Potency": "inactive"}
{"smiles": "Cc1ccc(NC(=O)CSc2nc3c([nH]c4ccccc43)c(=O)n2-c2ccccc2)cc1Cl", "Potency": "inactive"}
{"smiles": "O=C1/C(=C\\c2ccc([N+](=O)[O-])cc2)CS(=O)(=O)C/C1=C/c1ccc([N+](=O)[O-])cc1", "Potency": "15.8 µM (active)"}
{"smiles": "COc1ccccc1C(=O)N/C(=C/c1ccc2c(c1)OCO2)C(=O)Nc1cccc(C(=O)O)c1", "Potency": "inactive"}
{"smiles": "COCCCNc1nc2c(-c3cccc(C)c3)nnn2c2ccc(Cl)cc12", "Potency": "25.1 µM (active)"}
{"smiles": "CCC(C)OC(=O)C(C)Oc1ccc(-c2ccccc2)cc1", "note": "(stereo not drawn)", "Potency": "inactive"}
{"smiles": "Cn1c(=O)sc2cc(NS(=O)(=O)c3ccc(C(C)(C)C)cc3)ccc21", "Potency": "inactive"}
{"smiles": "O=C(CCC(=O)N1CC2CCCN2c2ccccc21)NCc1ccccc1Cl", "note": "(stereo not drawn)", "Potency": "inactive"}
{"smiles": "Cc1ccccc1NC(=O)CN1C(=O)C(C)(C)c2ccccc21", "Potency": "inactive"}
{"smiles": "Oc1ccccc1-c1nc(/C=C/c2ccc(F)cc2)no1", "Potency": "inactive"}
{"smiles": "O=C(NCc1ccccc1)C1=C[C@@H](c2ccccc2)C[C@@H](OCCCCO)O1", "Potency": "inactive"}
{"smiles": "O=C(Nc1ccc2cn[nH]c2c1)c1ccc(S(=O)(=O)N2CCOCC2)cc1", "Potency": "inactive"}
{"smiles": "COc1cccc(NC(=O)C(=O)NCC(c2ccc3c(c2)OCO3)N2CCN(C)CC2)c1", "note": "(stereo not drawn)", "Potency": "inactive"}
{"smiles": "COc1ccc(Cl)cc1NC(=O)CCC(=O)c1ccc(C)cc1", "Potency": "inactive"}
{"smiles": "Nc1ccc2nc3c(=O)[nH]c(=S)[nH]c3nc2c1", "Potency": "1.12 µM (active)"}
{"smiles": "COc1ccc(S(=O)(=O)NCCSc2nnnn2-c2ccccc2)cc1", "Potency": "inactive"}
{"smiles": "COc1cccc(-c2cc(C(=O)Nc3ccc(C)cc3)[nH]n2)c1", "Potency": "inactive"}
{"smiles": "Cc1ccc(CNC(=O)C2CCN(S(=O)(=O)c3ccc4nc5c(c(C(=O)O)c4c3)CC(C)CC5)CC2)cc1", "note": "(stereo not drawn)", "Potency": "inactive"}
{"smiles": "CN(c1ccccc1)S(=O)(=O)c1ccc(Cl)c(C(=O)OCC(=O)NCc2ccco2)c1", "Potency": "31.6 µM (active)"}
{"smiles": "CC(C)NC(=O)/C(C#N)=C\\c1ccc(N(C)C)c(Br)c1", "Potency": "inactive"}
{"smiles": "Cc1ccc(S(=O)(=O)c2c(Nc3cccc(Cl)c3)sc(C(=O)c3ccc4c(c3)OCO4)c2N)cc1", "Potency": "inactive"}
{"smiles": "Cc1csc2nc(COC(=O)c3ccc(NC(=O)COc4ccccc4F)cc3)cc(=O)n12", "Potency": "inactive"}
{"smiles": "COc1ccc(NC(=O)/C(C#N)=C\\c2cc(OC)c(OCc3ccc(C(=O)O)cc3)cc2Br)cc1", "Potency": "50.1 µM (active)"}
{"smiles": "O=c1cc2nc(-c3ccccc3)nc(SCCOc3ccc(Cl)cc3)n2[nH]1", "Potency": "inactive"}
{"smiles": "CCCCc1nn2c(=O)cc(COC(=O)c3cccc(NC(=O)COc4ccccc4)c3)nc2s1", "Potency": "inactive"}
{"smiles": "Oc1ccc(Cn2cc[nH]c2=S)cc1", "Potency": "inactive"}
{"smiles": "CCN(C(=O)Cn1cc(S(=O)(=O)N2CCN(c3ccccc3F)CC2)c2ccccc2c1=O)c1ccc(C)c(C)c1", "Potency": "inactive"}
{"smiles": "CCOC(=O)C1CCN(c2nc3c(S(=O)(=O)c4ccc(CC)cc4)nnn3c3ccc(Cl)cc23)CC1", "Potency": "inactive"}
{"smiles": "CCOC(=O)c1ccc(NC(=O)C2CCN(S(=O)(=O)c3ccc4c(c3)CCCC(=O)N4)CC2)cc1", "Potency": "inactive"}
{"smiles": "C=C(C)C(=O)O[C@H]1C/C(C)=C\\C(=O)/C=C(\\C)[C@H](O)[C@@H]2OC(=O)C(=C)[C@@H]21", "Potency": "20 µM (active)"}
{"smiles": "CC1CCN(S(=O)(=O)c2ccc3c(ccn3CCC(=O)NCc3ccc(N(C)C)cc3)c2)CC1", "Potency": "inactive"}
{"smiles": "CC(C)(C)OC(=O)N1CCC(c2c(C(=O)N3CCc4ccccc4C3)cnn2-c2ccc(F)cc2)CC1", "Potency": "inactive"}
{"smiles": "Cc1ccccc1C(=O)Nc1nnc(S(=O)(=O)N(C)c2ccc(Cl)cc2)s1", "Potency": "inactive"}
{"smiles": "Cc1cccc(NC(=O)CSc2nc3c(c(=O)[nH]2)CCCC3)c1C", "Potency": "inactive"}
{"smiles": "CCOC(=O)c1c(C)[nH]c2c1-c1ccccc1C(=O)C2=O", "Potency": "3.16 µM (active)"}
{"smiles": "Cc1oc(-c2ccccc2)nc1Cn1c(SCc2cccc(C(F)(F)F)c2)nc2cccnc21", "Potency": "inactive"}
{"smiles": "COc1ccccc1NC(=O)CN1C(=O)c2ccccc2Sc2ccc(C(=O)N3CCCC3)cc21", "Potency": "79.4 µM (active)"}
{"smiles": "Cc1cc(OC(C)C(=O)Nc2ccc(S(=O)(=O)Nc3onc(C)c3C)cc2)cc(C)c1Cl", "note": "(stereo not drawn)", "Potency": "inactive"}
{"smiles": "CCc1nnc2c3ccccc3nc(N3CCN(c4ccc(C)cc4C)CC3)n12", "Potency": "inactive"}
{"smiles": "CCOc1ccccc1C(=O)Nc1ccc(S(=O)(=O)N2CCCCC2c2cccnc2)cc1", "note": "(stereo not drawn)", "Potency": "inactive"}
{"smiles": "COc1ccc(Br)cc1/C=N/Nc1ccc(S(=O)(=O)Nc2ccccc2C(=O)O)cc1[N+](=O)[O-]", "Potency": "15.8 µM (active)"}
